Lamin A splicing: qHTS Assay for Modulators of Lamin A Splicing; 200,000 compounds, 0.01% hits; AID 1487, 2009; HeLa LMNA splicing GFP/RFP minigene ratio, 48 h; Potency, µM (series often up to 46.1 µM), for the others: at the highest dose ratio change, negative = inhibition, actives largely listed as inhibitors; active means well fitted inhibition curve with a large enough effect in the signal ratio, with a control signal flat, not every such curve was filed as active; inconclusive means small, poorly fitted or top-dose-only effect, or effect the other way, or a change in a side signal; the % refers to the signal ratio
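Read-out is the ratio of GFP to DsRed2 object intensity, acquired by 488 nm laser-scanning cytometry on HeLa lamin A-EGFP minigene reporter cells. Compound incubation 48 hrs at 37 °C in Opti-MEM with 2% FBS; DMSO 0.5% final.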
GAA glycogen: qHTS Assay for Inhibitors and Activators of Human alpha-Glucosidase Cleavage of Glycogen | Lysosomal alpha-glucosidase (Homo sapiens), P10253 | recombinant GAA, glycogen substrate, Amplex Red glucose oxidase fluorescence | Potency, µM (doses to about 76.4 µM), for inactives: top-dose activity change, negative = inhibition, actives largely listed as inhibitors | 300,000 compounds, 0.38% hits;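 further: 0% = full enzyme reaction and -100% = no-enzyme basal signal; the screen sought inhibitors and activators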
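Recombinant human enzyme (4 nM); glycogen substrate; 37 C, 40 min, pH 5.0. Readout: coupled glucose oxidase/Amplex Red fluorescence.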
N370S GC mod: qHTS Assay for Inhibitors and Activators of N370S glucocerebrosidase as a Potential Chaperone Treatment of Gaucher Disease. Lysosomal acid glucosylceramidase (Homo sapiens), P04062. N370S GC spleen homogenate, 4MU-glucoside fluorescence. Potency, µM (doses to about 59.4 µM), for inactives: at the top dose activity change, negative = inhibition, actives largely listed as inhibitors. 330,000 compounds, 0.092% hits. AID 2101, 2009;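 further: 0% = full enzyme activity and -100% = no enzyme basal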
GAA inh: qHTS Assay for Inhibitors of Human alpha-Glucosidase as a Potential Chaperone Treatment of Pompe Disease | Potency, µM (doses to about 76.9 µM), for inactives: at the top dose activity change, negative = inhibition, usual class: inhibitors | AID 1466, 2008 | purified human GAA, 4-MU-alpha-glucoside fluorescence | 200,000 compounds, 0.005% hits;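 further: plate controls were uninhibited enzyme wells for no effect and no-enzyme background for full effect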
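AC50 values come from Hill fits of compound titrations (up to 77 uM) against 4 nM human enzyme. Substrate 4-methylumbelliferyl-alpha-D-pyranoside at 400 uM, pH 5.0 citrate buffer, 20 min room temperature; fluorescence Ex 365/Em 440 after alkaline stop.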
GAA spleen mod: qHTS Assay for Inhibitors and Activators of Human alpha-Glucosidase From Spleen Homogenate | Potency, µM (doses to about 79.9 µM), for the others: at the highest dose activity change, negative = inhibition, actives largely listed as inhibitors | Lysosomal alpha-glucosidase (Homo sapiens), P10253 | human spleen homogenate, 4-MU-alpha-glucoside fluorescence | 240,000 compounds, 0.006% hits;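 further: 0% = enzyme with vehicle and -100% = no enzyme basal signal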
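Compounds were titrated against alpha-glucosidase in spleen homogenate at pH 5.0, with 1 mM 4-methylumbelliferyl substrate for 40 min at 37 C. Reactions were quenched with pH 10 NaOH/glycine and fluorescence measured.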
* marks the source's active call; other numbers are inactive results; [ ] = another dose, or the depositor's remark. The list is not random: actives were taken first. Their share in the collection is about 0.41%. Unless noted, the call rests on the fitted dose curve; in most records, active means well fitted curve in the direction sought with a large enough effect; inconclusive means small, poorly fitted or top-dose-only effect, or another doubt; inactive means no such curve, though single readings can be large; an effect the other way counts as inactive or inconclusive. Unless noted, on the % scale 0 is the no-effect control and ±100 the full control effect; potency means the concentration at half of the fitted maximal effect.

For COc1cc(/C=N/NC(=O)C(=O)/C=C2\NC(C)(C)Cc3ccccc32)ccc1O the results were GAA glycogen 35µM*, N370S GC mod 3% and GAA spleen mod 12%.
O=C(COc1cccc(C(F)(F)F)c1)N1CCN(c2ccc(O)cc2)CC1 was read as Lamin A splicing inconclusive, GAA glycogen 2µM*, N370S GC mod -14%, GAA inh -1% and GAA spleen mod -6%.
Screening Cc1noc(C)c1-c1ccc2ncnc(NCCN3CCOCC3)c2c1 returned Lamin A splicing 10µM*, N370S GC mod 0% and GAA spleen mod -4%.
CC(C)C[C@H](NC(=O)CNC(=O)[C@H](CCC(N)=O)NC(=O)[C@H](CC(C)C)NC(=O)[C@H](CC(C)C)NC(=O)[C@H](CCCNC(=N)N)NC(=O)[C@H](CCC(N)=O)NC(=O)[C@H](CC(C)C)NC(=O)[C@H](CCCNC(=N)N)NC(=O)[C@H](C)NC(=O)CNC(=O)[C@H](CCC(=O)O)NC(=O)[C@H](CCCNC(=N)N)NC(=O)[C@H](CC(C)C)NC(=O)[C@H](CCCNC(=N)N)NC(=O)[C@H](CO)NC(=O)[C@H](CC(C)C)NC(=O)[C@H](CCC(=O)O)NC(=O)[C@H](CO)NC(=O)[C@@H](NC(=O)[C@H](Cc1ccccc1)NC(=O)[C@@H](NC(=O)CNC(=O)[C@H](CC(=O)O)NC(=O)[C@H](CO)NC(=O)[C@@H](N)Cc1cnc[nH]1)[C@@H](C)O)[C@@H](C)O)C(=O)N[C@H](C(N)=O)C(C)C was read as N370S GC mod -1% and GAA spleen mod 7%.
`CC(=O)Nc1ccc(S(=O)(=O)NNC(=O)C(=O)NNc2ccccn2)cc1` gave GAA glycogen inconclusive, N370S GC mod 3%, GAA inh 2% and GAA spleen mod -7%.
Screening Cc1ccc(C)c(N2CCN(S(=O)(=O)c3ccc4c(c3)CCC(=O)N4)CC2)c1 returned Lamin A splicing inconclusive, GAA glycogen -1%, N370S GC mod -12%, GAA inh 0% and GAA spleen mod 3%.
For c1ccc(-c2nc(NCc3cccnc3)c3ccccc3n2)cc1 the results were Lamin A splicing 3%, GAA glycogen 3%, N370S GC mod inconclusive, GAA inh -6% and GAA spleen mod 4%.
For Cc1ccc(S(=O)(=O)Nc2cccc3ccc[n+](C)c23)cc1 the results were N370S GC mod -14% and GAA spleen mod 6%.
CN(C)c1ccc(-c2nc3ccccn3c2Nc2ccc3c(c2)OCCO3)cc1 was read as GAA glycogen 18µM*.
Screening CN(C)c1ccc(N/C=C/C(=O)c2ccccc2)cc1 returned Lamin A splicing -10%, GAA glycogen 14µM*, N370S GC mod -9%, GAA inh -13% and GAA spleen mod 5%.
`COc1ccc(-c2nsc(NC(=O)c3ccccc3Br)n2)cc1` gave GAA glycogen 6%[76.3 µM].
`CCOc1ccc(N(CC(=O)Nc2ccc(CC)cc2)S(=O)(=O)c2c(C)[nH]c(=O)[nH]c2=O)cc1` gave GAA glycogen -18%[76.3 µM] and N370S GC mod 3.5µM*.
Screening CCc1ccc(NC(=O)CN(c2ccc(OC)cc2)S(=O)(=O)c2c(C)[nH]c(=O)[nH]c2=O)cc1 returned GAA glycogen -6%[76.3 µM] and N370S GC mod 3.2µM*.
CC(C)c1ccc(NC(=O)CSC2=Nc3ccccc3C3=NC(CC(=O)NC4CCCCC4)C(=O)N23)cc1 (centres undefined) was read as Lamin A splicing 20%[46 µM].
Screening CCOc1cc(C2C3=C(CCCC3=O)NC3=C2C(=O)CCC3)cc(Cl)c1O returned Lamin A splicing 0%, GAA glycogen 35µM*, N370S GC mod -14%, GAA inh -4% and GAA spleen mod -12%.
`Oc1ccccc1N1CCN(C(=S)NCCc2ccccc2)CC1` gave Lamin A splicing inconclusive, GAA glycogen inconclusive, N370S GC mod -2%, GAA inh -2% and GAA spleen mod -3%.
For FC(F)(F)c1ccccc1-c1nc(NCc2cccs2)c2ccccc2n1 the results were Lamin A splicing inconclusive, N370S GC mod -28% and GAA spleen mod 10%.
Screening CCOc1cc(C(=O)N2CC(=O)Nc3ccc(F)cc3C2c2ccccc2)cc(OCC)c1OCC (centres undefined) returned GAA glycogen 12%[76.3 µM].
